In ChEMBL document CHEMBL3433997, “St. Jude Leishmania screening dataset” (2016):

Legend:
Type in all cases: functional
[1] = molecular target: Solute carrier family 2, facilitated glucose transporter member 1 (Homo sapiens) (UniProt P11166); experiment: ST_JUDE_LEISH: Cytotoxicity at 2uM final concentration against transgenic Leishmania Mexicana promastigotes LmGLUT1 that are glucose transport deficient and complemented with the human glucose transporter GLUT1. Activity is measured by DNA content using SYBR green in vitro
[2] = molecular target: Hexose transporter 1 (Plasmodium falciparum) (UniProt O97467); experiment: ST_JUDE_LEISH: Cytotoxicity at 2uM final concentration against transgenic Leishmania Mexicana promastigotes LmPfHT that are glucose transport deficient and complemented with the Plasmodium falciparum hexose transporter. Activity is measured by DNA content using SYBR green in vitro
[3] = molecular target: Glucose transporter (Leishmania mexicana) (UniProt O61059); experiment: ST_JUDE_LEISH: Cytotoxicity at 2uM final concentration against transgenic Leishmania Mexicana promastigotes LmGT2 that are glucose transport deficient and complemented with the L. Mexicana glucose transporter 2. Activity is measured by DNA content using SYBR green in vitro

Solute carrier family 2, facilitated glucose transporter member 1 (Homo sapiens), sequence (P11166 whole entry): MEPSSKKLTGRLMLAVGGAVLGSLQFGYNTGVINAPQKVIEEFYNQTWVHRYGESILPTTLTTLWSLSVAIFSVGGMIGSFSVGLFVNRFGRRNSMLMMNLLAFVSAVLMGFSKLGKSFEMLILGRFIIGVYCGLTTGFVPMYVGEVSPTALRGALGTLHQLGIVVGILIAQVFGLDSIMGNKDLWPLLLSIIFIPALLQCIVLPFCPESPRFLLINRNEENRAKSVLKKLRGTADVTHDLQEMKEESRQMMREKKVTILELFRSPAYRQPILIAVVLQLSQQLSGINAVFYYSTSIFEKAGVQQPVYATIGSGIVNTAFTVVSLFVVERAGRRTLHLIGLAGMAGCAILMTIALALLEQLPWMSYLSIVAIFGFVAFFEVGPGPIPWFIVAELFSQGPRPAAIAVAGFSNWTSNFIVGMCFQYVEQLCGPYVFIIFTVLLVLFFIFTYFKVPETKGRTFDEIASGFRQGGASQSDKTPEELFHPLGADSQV

**Q.** How did the inhibition [1] turn out when `CN(C)Cc1cccc(-c2ccc(NC(=O)c3ccc4c(=O)n(CC5CCCO5)cnc4c3)cc2)c1` (stereo unspecified) was run?
**A.** Its inhibition is 38.5%.

**Q.** And the inhibition [2]?
**A.** Its inhibition is 22.4%.

**Q.** And the inhibition [3]?
**A.** The inhibition was 14.5%.

**Q.** `Cc1cc(Cc2ccc(S(=O)(=O)c3cc4c(cc3O)CCN(C)CC4)cc2)ccc1Cl` was tested. Which inhibition [1] did it give?
**A.** Its inhibition is -0.06%.

**Q.** What about the inhibition [2] of the same compound?
**A.** Its inhibition is 2.07%.

**Q.** What about the inhibition [3] of the same compound?
**A.** The inhibition was 0.31%.

**Q.** With `COc1cc2c(C3CCN(CC4CCN(C(=O)/C=C/c5ccc(Cl)c(Cl)c5)CC4)CC3)c[nH]c2cn1` as the compound, how does the inhibition [1] read?
**A.** Its inhibition is 2.4%.

**Q.** And the inhibition [2]?
**A.** Its inhibition is -0.95%.

**Q.** What about the inhibition [3] of the same compound?
**A.** The inhibition was -0.88%.

**Q.** `Cc1ccc(NC(=O)Nc2cccc(Cl)c2)cc1-c1ccc(C(=O)Nc2ccncc2)cc1` was tested. Which inhibition [1] did it give?
**A.** Its inhibition is -1.84%.

**Q.** And the inhibition [2]?
**A.** The inhibition was -1.56%.

**Q.** What about the inhibition [3] of the same compound?
**A.** Its inhibition is -1.5%.

**Q.** Which results are given for `COc1cc(C2=NN(S(=O)(=O)c3c(Cl)cc(Cl)cc3Cl)CCCC2)ccc1Cl`?
**A.** inhibition [1]: 2.1%; inhibition [2]: 2.71%; inhibition [3]: 4.36%

**Q.** With `CC(C)(C)c1ccc(CN2CCC(NC(=O)c3ccc(-c4ccccc4Cl)s3)CC2)cc1` as the compound, how does the inhibition [1] read?
**A.** The inhibition was 10.1%.

**Q.** And the inhibition [2]?
**A.** Its inhibition is 7.04%.

**Q.** And the inhibition [3]?
**A.** Its inhibition is 3.18%.

**Q.** Which inhibition [1] does the source give for `CCOc1ccc(C(=O)N2CCOC(CCN3CCC4(CCc5ccccc54)CC3)(c3ccc(Cl)c(Cl)c3)C2)cc1` (stereo unspecified) here?
**A.** Its inhibition is 5.41%.

**Q.** And the inhibition [2]?
**A.** The inhibition was 5.56%.

**Q.** What about the inhibition [3] of the same compound?
**A.** Its inhibition is 5.12%.

**Q.** Which results are given for `O=C(CCC1CCCC1)N(Cc1ccc(-c2ccc(CNCCc3ccccn3)cc2)cc1)CC1CCCCN1` (stereo unspecified)?
**A.** inhibition [1]: 15.2%; inhibition [2]: 4.22%; inhibition [3]: 1.88%

**Q.** For `Cc1cccc(NC(c2cccs2)c2c(NC(=O)c3ccccc3)sc(C)c2C)n1` (stereo unspecified), which inhibition [1] is on record?
**A.** Its inhibition is 6.21%.

**Q.** And the inhibition [2]?
**A.** The inhibition was 3.93%.

**Q.** What about the inhibition [3] of the same compound?
**A.** Its inhibition is 2.13%.

**Q.** Which results are given for `Oc1ccc(Nc2nc(NCC3CCCO3)c3ccccc3n2)cc1` (stereo unspecified)?
**A.** inhibition [1]: 7.56%; inhibition [2]: 6.25%; inhibition [3]: 1.86%

**Q.** With `CC1(CCCCN2CCC(Oc3ccc(F)cc3F)CC2)C(=O)Nc2ccccc21` (stereo unspecified) as the compound, how does the inhibition [1] read?
**A.** Its inhibition is 3.9%.

**Q.** What about the inhibition [2] of the same compound?
**A.** The inhibition was 3.15%.

**Q.** What about the inhibition [3] of the same compound?
**A.** The inhibition was 5.35%.

**Q.** `CCOc1ccc2nc3cc(NC(=O)c4ccco4)ccc3c(N)c2c1` was tested. Which inhibition [1] did it give?
**A.** Its inhibition is 3.66%.

**Q.** What about the inhibition [2] of the same compound?
**A.** Its inhibition is 3.27%.

**Q.** And the inhibition [3]?
**A.** Its inhibition is 2.78%.
